Reference: the supplement of paper PMC6555819

Key:
Test in all cases: PBM binding z-score (relative to random genomic background probes); higher = stronger binding; sequences stand for … in GC…GCGATTGACAGCGTAGAATGAAGG
[1] = test system: FXR:RXRa (NR concentration 270 nM, RXRa partner concentration 90 nM)
Method in brief: (§1)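 Binding buffer was PBS pH 7.4 with 2% milk, 0.02% Triton X-100, 1 mM DTT, 0.2 mg/mL BSA and 0.4 mg/ml salmon testes DNA. In it, ligand-free nuclear receptor dimers were incubated 1 h on custom Agilent 4×180K protein-binding microarrays carrying double-stranded probes. Antibodies against each partner (one per run) detected binding, and z-scores were calculated against random background probes after regression normalization of scanned fluorescence.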

[2] = test system: LXRa:RXRa (NR concentration 270 nM, RXRa partner concentration 90 nM)
Method in brief: as §1

[3] = test system: LXRa homodimer (NR concentration 270 nM)
Method in brief: as §1

[4] = test system: LXRb:RXRa (NR concentration 270 nM, RXRa partner concentration 90 nM)
Method in brief: as §1

[5] = test system: LXRb homodimer (NR concentration 270 nM)
Method in brief: as §1

[6] = test system: PPARa:RXRa (NR concentration 270 nM, RXRa partner concentration 90 nM)
Method in brief: as §1

[7] = test system: PPARg:RXRa (NR concentration 180 nM, RXRa partner concentration 90 nM)
Method in brief: as §1

[8] = test system: PPARg:RXRa 270nM:90nM, anti-RXR (NR concentration 270 nM, RXRa partner concentration 90 nM)
Method in brief: as §1

[9] = test system: PPARg:RXRa 30nM:10nM, anti-RXR (NR concentration 30 nM, RXRa partner concentration 10 nM)
Method in brief: as §1

[10] = test system: PPARg:RXRa 90nM:30nM, anti-RXR (NR concentration 90 nM, RXRa partner concentration 30 nM)
Method in brief: as §1

[11] = test system: PPARg:RXRa DBDmut IVT, anti-RXR (DBD mutation: RXRa K156A/R161A, NR concentration 270 nM, RXRa partner concentration 90 nM)
Method in brief: as §1

[12] = test system: PPARg:RXRa IVT, anti-PPARg (NR concentration 270 nM, RXRa partner concentration 90 nM)
Method in brief: as §1

[13] = test system: PPARg DBDmut:RXRa IVT, anti-PPARg (DBD mutation: PPARg1 K132A/R137A, NR concentration 270 nM, RXRa partner concentration 90 nM)
Method in brief: as §1

[14] = test system: PPARg DBDmut IVT, anti-PPARg (DBD mutation: PPARg1 K132A/R137A, NR concentration 270 nM)
Method in brief: as §1

[15] = test system: PPARg homodimer (NR concentration 180 nM)
Method in brief: as §1

[16] = test system: PXR:RXRa (NR concentration 270 nM, RXRa partner concentration 90 nM)
Method in brief: as §1

[17] = test system: PXR homodimer (NR concentration 270 nM)
Method in brief: as §1

[18] = test system: RARa:RXR (NR concentration 270 nM, RXRa partner concentration 90 nM)
Method in brief: as §1

[19] = test system: RARa homodimer (NR concentration 270 nM)
Method in brief: as §1

[20] = test system: RARb:RXRa (NR concentration 270 nM, RXRa partner concentration 90 nM)
Method in brief: as §1

| Sequence | PBM binding z-score [1] | PBM binding z-score [2] | PBM binding z-score [3] | PBM binding z-score [4] | PBM binding z-score [5] | PBM binding z-score [6] | PBM binding z-score [7] | PBM binding z-score [8] | PBM binding z-score [9] | PBM binding z-score [10] | PBM binding z-score [11] | PBM binding z-score [12] | PBM binding z-score [13] | PBM binding z-score [14] | PBM binding z-score [15] | PBM binding z-score [16] | PBM binding z-score [17] | PBM binding z-score [18] | PBM binding z-score [19] | PBM binding z-score [20] |
| --- | --- | --- | --- | --- | --- | --- | --- | --- | --- | --- | --- | --- | --- | --- | --- | --- | --- | --- | --- | --- |
| CCTAACGGGTCAAGGTTATAGCACGGGTGGTACG | 4.72 | 3.16 | 0.175 | 2.46 | 0.225 | 4.48 | 3.41 | 3.67 | 1.21 | 2.39 | 0.873 | 2.74 | -0.204 | -0.102 | 2.32 | 2.84 | 0.496 | 3.76 | 1.14 | 3.9 |
| GCAGCTAGGTCAACTGATGGTCAGCTAAAGCTCG | 3.76 | 2.29 | -0.24 | 1.56 | -0.578 | 3.37 | 2.48 | 3.01 | 0.457 | 1.89 | 4.33 | 4.15 | -0.285 | -1.01 | 1.13 | 1.2 | -0.968 | 2.49 | -0.66 | 4.24 |
| ATCTCTAGGTAAGACTCAGTTCACTGAAGAACGC | 0.642 | 0.841 | 0.58 | 0.734 | 0.669 | 0.739 | 0.313 | 0.623 | 0.222 | 0.475 | 1.88 | 1.2 | 0.951 | 1.23 | 0.997 | 1.71 | 1.12 | 1.01 | 0.789 | 0.577 |
| CCTCCTAGGTCATGGTCAGCTAATCTACAGTATG | 3.85 | 2.79 | 0.804 | 2.24 | 0.0954 | 3.8 | 2.72 | 2.89 | 0.958 | 2.09 | 3.36 | 3.76 | 0.488 | 0.0352 | 1.57 | 1.77 | 0.241 | 2.36 | 1.05 | 4.02 |
| ACAGAAAGGTGAGTGAAGGTAACTCAGCTGGACG | 1.15 | 0.894 | -0.288 | 0.22 | -0.612 | 1.81 | 1.25 | 1.23 | 0.0865 | 0.656 | 1.69 | 1.91 | 0.587 | -0.401 | 0.248 | 0.345 | -0.335 | 0.81 | 0.239 | 2.47 |
| CCGAGCAGGTTATGGGGCATTCAGGCAACGGTGA | 0.101 | 0.177 | -0.511 | 0.325 | -0.148 | 1.45 | 0.617 | 1.24 | -0.414 | 0.762 | 0.393 | 1.05 | -0.884 | -0.839 | 0.261 | -0.112 | -0.362 | 0.225 | -0.391 | 1.04 |
| CCTTACGGGTCAAGATTATAGCACGGGTGGTACG | 4.99 | 3.15 | 0.00162 | 2.76 | 0.37 | 4.61 | 3.55 | 3.6 | 1.65 | 2.56 | 1.74 | 2.81 | -0.14 | 0.0306 | 2.2 | 2.85 | -0.0377 | 4.07 | 1.11 | 3.98 |
| TTACCAAGGTGAGCTGTGGTCGTTGATCCAACTC | 0.0539 | -0.153 | -0.583 | -0.347 | -1.27 | 0.301 | -0.403 | 0.0963 | -0.507 | 0.106 | 1.27 | 1.57 | 0.175 | 0.327 | -0.41 | 0.219 | -0.79 | -0.0403 | -0.989 | 1.04 |
| CCTTACGCGTCACTGACAGGTTATAGCATTTGGA | 0.188 | 0.449 | 0.568 | 0.697 | 0.644 | 0.558 | 0.31 | 0.128 | 0.0399 | 0.241 | 0.598 | -0.176 | 0.212 | 0.276 | 0.943 | 0.459 | 0.407 | 0.676 | 1.36 | 0.243 |
| TTACCAAGGTGAAGGTCTTTGATCCCTCTGTAGA | 0.557 | 0.55 | -0.405 | 0.371 | -0.742 | 1.64 | 1.37 | 2.45 | 0.89 | 2.12 | 1.88 | 3.26 | -0.214 | 0.0438 | 0.225 | 0.389 | -0.43 | 0.847 | -0.184 | 1.65 |
| ACTATTAGTTGAGATGAGGGCAACCGATAGGTTG | 1.23 | 0.291 | 0.338 | 0.212 | 0.0544 | 0.427 | 0.607 | 0.07 | 0.15 | 0.083 | 0.105 | 0.33 | 1.25 | 0.632 | 0.972 | 1.35 | 0.727 | 0.676 | 1.33 | 1.22 |
| GGAACGAGAGCAAGTTGATAGCAGAGTTTGATGG | -0.63 | -0.766 | -0.719 | -0.852 | -1.03 | -0.523 | 0.39 | -0.573 | -0.225 | -0.721 | 0.286 | -0.607 | -0.891 | -0.825 | -0.674 | -0.482 | 0.00313 | -0.584 | -0.345 | -0.427 |
| CAAACTAGGTCACAGAGGTCATAGTCCGTGCGTA | 6.73 | 6.13 | 6.94 | 5.6 | 1.6 | 6.22 | 10 | 8 | 7.14 | 7.77 | 8.64 | 9.13 | 4.61 | 1.67 | 6.77 | 6.52 | 12.2 | 7.31 | 3.54 | 5.27 |
| TAGCCTAGGTCATTAAGGGGCCAGTATAGAAAGC | 3.58 | 3.35 | 0.285 | 2.67 | 0.552 | 3.21 | 1.75 | 2.07 | 0.301 | 1.11 | 1.56 | 2.58 | 0.422 | 0.198 | 0.937 | 1.36 | -0.202 | 2.18 | 0.00876 | 3.64 |
| ATCGAAAGGTCGAGGTGAGTCTAGAGAAAGGGAA | 4.71 | 3.71 | 0.045 | 2.76 | 0.53 | 4.63 | 3.46 | 3.62 | 1.16 | 2.32 | 0.536 | 2.56 | 0.697 | 0.961 | 1.92 | 3.05 | 0.144 | 3.67 | 0.714 | 4.31 |
